Reference: PubChem BioAssay
Inconclusive results are not listed. Calls of active or inactive are those of the source. Unless noted, no cut-off is given here; in the data, nearly all actives have AC50 up to about 26 µM.

Test: viability loss in pontine glioma line – cell-based, SU-DIPG-IV, MIPE4.0, CellTiter-Glo, qHTS, dose response (AID 1347063; cut-off not given, nearly all actives have AC50 up to about 30 µM;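 note: compound exposure lasted 48 hours before the viability readout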)
Conditions: CellTiter-Glo ATP luminescence

SMILES	AC50	outcome
Cc1cc(=O)c2c(O)c3c(O)cc(=O)c4c3c3c(cc(O)c1c23)C(C)(C)C=4O	0.469 µM (active)	–
CC(C)OC(=O)OCOP(=O)(CO[C@H](C)Cn1cnc2c(N)ncnc21)OCOC(=O)OC(C)C	–	inactive
COc1ccc(-c2ccc3cc(C(=O)O)ccc3c2)cc1C12CC3CC(CC(C3)C1)C2	–	inactive
CCOC(=O)c1c(C)n(C)c2ccc(O)cc12	–	inactive
NCCCC(N)(C(=O)O)C(F)F (stereo not given)	–	inactive
CC(=O)N[C@H]1[C@H]([C@H](O)[C@H](O)CO)OC(C(=O)O)=C[C@@H]1N=C(N)N	–	inactive
C=CC(=O)Nc1cc2c(Nc3ccc(F)c(Cl)c3)ncnc2cc1OCCCN1CCOCC1	5.9 µM (active)	–
Cc1nnc(C(=O)NC(C)(C)c2nc(C(=O)NCc3ccc(F)cc3)c(O)c(=O)n2C)o1	–	inactive
Cc1ccccc1C(=O)Nc1ccc(C(=O)N2CCCC(O)c3cc(Cl)ccc32)c(C)c1 (stereo not given)	–	inactive
COc1ccc2cccc(CCNC(C)=O)c2c1	–	inactive
Clc1ccc(C(Cn2ccnc2)OCc2ccc(Sc3ccccc3)cc2)c(Cl)c1 (stereo not given)	16.6 µM (active)	–
N[C@@H](Cc1c[nH]c2ccc(O)cc12)C(=O)O	–	inactive
CCCCN(CCCC)CC(O)c1cc(Cl)cc2c1-c1ccc(Cl)cc1/C2=C/c1ccc(Cl)cc1 (stereo not given)	26.4 µM (active)	–
N=C(N)c1ccc2cc(OC(=O)c3ccc(N=C(N)N)cc3)ccc2c1	–	inactive
COC(c1ccccc1)(c1ccccc1)[C@H](Oc1nc(C)cc(C)n1)C(=O)O	–	inactive
c1cnc2cc3c(cc2n1)C1CNCC3C1	–	inactive
CCCCc1oc2ccc(NS(C)(=O)=O)cc2c1C(=O)c1ccc(OCCCN(CCCC)CCCC)cc1	7.43 µM (active)	–
CC(C)C[C@H](NC(=O)[C@H](CCc1ccccc1)NC(=O)CN1CCOCC1)C(=O)N[C@@H](Cc1ccccc1)C(=O)N[C@@H](CC(C)C)C(=O)[C@@]1(C)CO1	0.0235 µM (active)	–

Test: viability loss in pontine glioma line – cell-based, SU-DIPG-XIII, MIPE5.0, CellTiter-Glo, qHTS, dose response (AID 1347064; cut-off not given, nearly all actives have AC50 up to about 23 µM;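 for AC50: cells exposed to compound for 48 hours before the viability read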)
Conditions: CellTiter-Glo ATP luminescence

SMILES	outcome	AC50
NCCCC(N)(C(=O)O)C(F)F (stereo not given)	inactive	–
O=[N+]([O-])c1cncn1CCN1CCOCC1	inactive	–
C=CC(=O)Nc1cc2c(Nc3ccc(F)c(Cl)c3)ncnc2cc1OCCCN1CCOCC1	–	9.34 µM (active)
Cc1ccc(C(=O)c2cc(O)c(O)c([N+](=O)[O-])c2)cc1	inactive	–
COc1ccc2cccc(CCNC(C)=O)c2c1	inactive	–
C[C@]12CCC(=O)C=C1[C@@H]1C[C@@H]1[C@H]1[C@@H]3[C@@H]4C[C@@H]4[C@@]4(CCC(=O)O4)[C@@]3(C)CC[C@@H]12	inactive	–
CCC1=C[C@@H]2CN(C1)Cc1c([nH]c3ccccc13)[C@@](C(=O)OC)(c1cc3c(cc1OC)N(C)[C@H]1[C@@](O)(C(=O)OC)[C@H](OC(C)=O)[C@]4(CC)C=CCN5CC[C@]31[C@@H]54)C2	–	2.29 µM (active)
CC1(C)CCC(C)(C)c2cc(NC(=O)c3ccc(C(=O)O)cc3)ccc21	inactive	–
Cc1ccc(Nc2nccc(N(C)c3ccc4c(C)n(C)nc4c3)n2)cc1S(N)(=O)=O	–	3.72 µM (active)
Clc1ccc(C(Cn2ccnc2)OCc2ccc(Sc3ccccc3)cc2)c(Cl)c1 (stereo not given)	–	20.9 µM (active)
CNC(=O)c1ccccc1Sc1ccc2c(/C=C/c3ccccn3)n[nH]c2c1	–	1.48 µM (active)
CC(=O)OCC(=O)[C@@]12N=C(C)O[C@@H]1C[C@H]1[C@@H]3CCC4=CC(=O)C=C[C@]4(C)[C@H]3[C@@H](O)C[C@@]12C	inactive	–
O=P(O)(O)C(O)(Cn1ccnc1)P(=O)(O)O	inactive	–
O=c1cc(O)c(Cl)c[nH]1	inactive	–
Clc1ccc(C(Cn2ccnc2)OCc2c(Cl)cccc2Cl)c(Cl)c1 (stereo not given)	–	20.9 µM (active)
CC(C)(C)C(=O)Oc1ccc(S(=O)(=O)Nc2ccccc2C(=O)NCC(=O)O)cc1	inactive	–
N[C@@H](Cc1c[nH]c2ccc(O)cc12)C(=O)O	inactive	–
N#Cc1c(N(CC(=O)O)CC(=O)O)sc(C(=O)O)c1CC(=O)O	inactive	–
N=C(N)c1ccc2cc(OC(=O)c3ccc(N=C(N)N)cc3)ccc2c1	inactive	–
NC(=O)c1ncn([C@@H]2O[C@H](CO)[C@@H](O)[C@H]2O)c1N	inactive	–
c1cnc2cc3c(cc2n1)C1CNCC3C1	inactive	–
CC(C(=O)O)c1ccc2c(c1)CC(=O)c1ccccc1S2 (stereo not given)	inactive	–
CN(C)C(=O)COC(=O)Cc1ccc(OC(=O)c2ccc(N=C(N)N)cc2)cc1	inactive	–
CCCCc1oc2ccc(NS(C)(=O)=O)cc2c1C(=O)c1ccc(OCCCN(CCCC)CCCC)cc1	–	11.8 µM (active)
CC(C)C[C@H](NC(=O)[C@H](CCc1ccccc1)NC(=O)CN1CCOCC1)C(=O)N[C@@H](Cc1ccccc1)C(=O)N[C@@H](CC(C)C)C(=O)[C@@]1(C)CO1	–	0.00742 µM (active)

Test: viability loss in pontine glioma line – cell-based, SU-DIPG-XXV, MIPE5.0, CellTiter-Glo, qHTS, dose response (AID 1347065);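 note: cells exposed to compound for 48 hours before ATP readout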
Conditions: CellTiter-Glo ATP luminescence

SMILES	AC50	outcome
O=C(O)c1ccc(-n2nc(-c3ccccc3O)nc2-c2ccccc2O)cc1	20.9 µM (active)	–
NCCCC(N)(C(=O)O)C(F)F (stereo not given)	–	inactive
CN1CCCN=C1/C=C/c1cccs1	–	inactive
O=[N+]([O-])c1cncn1CCN1CCOCC1	–	inactive
C=CC(=O)Nc1cc2c(Nc3ccc(F)c(Cl)c3)ncnc2cc1OCCCN1CCOCC1	6.61 µM (active)	–
Cc1ccc(C(=O)c2cc(O)c(O)c([N+](=O)[O-])c2)cc1	–	inactive
Cc1nnc(C(=O)NC(C)(C)c2nc(C(=O)NCc3ccc(F)cc3)c(O)c(=O)n2C)o1	–	inactive
Cc1ccccc1C(=O)Nc1ccc(C(=O)N2CCCC(O)c3cc(Cl)ccc32)c(C)c1 (stereo not given)	–	inactive
COc1ccc2cccc(CCNC(C)=O)c2c1	–	inactive
Cc1cc2c(cc1CC(=O)c1sccc1S(=O)(=O)Nc1onc(C)c1Cl)OCO2	–	inactive
CCC1=C[C@@H]2CN(C1)Cc1c([nH]c3ccccc13)[C@@](C(=O)OC)(c1cc3c(cc1OC)N(C)[C@H]1[C@@](O)(C(=O)OC)[C@H](OC(C)=O)[C@]4(CC)C=CCN5CC[C@]31[C@@H]54)C2	0.204 µM (active)	–
CC1(C)CCC(C)(C)c2cc(NC(=O)c3ccc(C(=O)O)cc3)ccc21	–	inactive
Cc1ccc(Nc2nccc(N(C)c3ccc4c(C)n(C)nc4c3)n2)cc1S(N)(=O)=O	5.9 µM (active)	–
CNC(=O)c1ccccc1Sc1ccc2c(/C=C/c3ccccn3)n[nH]c2c1	1.18 µM (active)	–
O=P(O)(O)C(O)(Cn1ccnc1)P(=O)(O)O	–	inactive
O=c1cc(O)c(Cl)c[nH]1	–	inactive
Clc1ccc(C(Cn2ccnc2)OCc2c(Cl)cccc2Cl)c(Cl)c1 (stereo not given)	23.5 µM (active)	–
N[C@@H](Cc1c[nH]c2ccc(O)cc12)C(=O)O	–	inactive
O=C(Nc1ccc(S(=O)(=O)N2CCOCC2)cc1)c1cc(Cl)ccc1NS(=O)(=O)c1ccc(Cl)s1	–	inactive
N#Cc1c(N(CC(=O)O)CC(=O)O)sc(C(=O)O)c1CC(=O)O	–	inactive
N=C(N)c1ccc2cc(OC(=O)c3ccc(N=C(N)N)cc3)ccc2c1	–	inactive
COC(c1ccccc1)(c1ccccc1)[C@H](Oc1nc(C)cc(C)n1)C(=O)O	–	inactive
NC(=O)c1ncn([C@@H]2O[C@H](CO)[C@@H](O)[C@H]2O)c1N	–	inactive
c1cnc2cc3c(cc2n1)C1CNCC3C1	–	inactive
CC(C(=O)O)c1ccc2c(c1)CC(=O)c1ccccc1S2 (stereo not given)	–	inactive
CN(C)C(=O)COC(=O)Cc1ccc(OC(=O)c2ccc(N=C(N)N)cc2)cc1	–	inactive
CC(C)C[C@H](NC(=O)[C@H](CCc1ccccc1)NC(=O)CN1CCOCC1)C(=O)N[C@@H](Cc1ccccc1)C(=O)N[C@@H](CC(C)C)C(=O)[C@@]1(C)CO1	0.00525 µM (active)	–
